# Measurements as given in PubChem BioAssay AID602420 (Johns Hopkins Ion Channel Center, 2012).
# Hit rate of the full screen: of about 2,300 compounds, about 430 (19%) were called active.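 The calls were made as follows: active = remaining agonist calcium response no higher than 100% minus 3 SD of agonist-only control wells, with starting fluorescence near control levels; inactive = the rest.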 These entries were drawn from the full list.
# Biological target: Mas-related G-protein coupled receptor member X1 (Homo sapiens) (UniProt Q96LB2)
# Assay: blockers of BAM8-22 MrgX1 calcium response – HEK293 cells, Fluo-4 calcium flux, confirmation (AID 602420)
# Details: MrgX1-HEK293, BAM8-22 calcium flux, at 10 µM; hits give low values
# Sequence of Mas-related G-protein coupled receptor member X1 (Homo sapiens) (Q96LB2 whole entry, looked up): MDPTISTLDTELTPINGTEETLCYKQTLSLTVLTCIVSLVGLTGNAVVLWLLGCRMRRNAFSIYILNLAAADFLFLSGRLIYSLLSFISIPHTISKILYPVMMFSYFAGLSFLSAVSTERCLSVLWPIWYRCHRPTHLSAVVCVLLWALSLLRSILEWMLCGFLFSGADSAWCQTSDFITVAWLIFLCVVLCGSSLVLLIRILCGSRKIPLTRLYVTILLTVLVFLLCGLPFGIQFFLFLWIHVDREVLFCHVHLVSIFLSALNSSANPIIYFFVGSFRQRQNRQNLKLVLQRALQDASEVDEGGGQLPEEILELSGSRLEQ
row,Compound,remaining BAM8-22 calcium response % of control (hits give low values)
1,COc1cccc(CNC(=O)C2CCN(S(=O)(=O)c3cccc4cccnc34)CC2)c1,inactive
2,CC(Oc1ccc(F)cc1)C(=O)Nc1ccccc1C(=O)NC1CC1 (stereo unspecified),inactive
3,COc1ccc(C(=O)CSc2n[nH]c(N)n2)cc1,inactive
4,Clc1ccc(C=NC23CN4CN(CN(C4)C2)C3)cc1,inactive
5,CCOc1ccccc1C1CC(c2ccc(Cl)cc2)Nc2nc(N)nn21 (stereo unspecified),inactive
6,Cc1ccc(Nc2nc(-c3ccc(O)cc3O)cs2)nc1,82.3% (active)
7,CC(C)OCCCNc1ncnc2c1[nH]c1ccc(F)cc12,inactive
8,CCOc1cc(-c2conc2N)cc(OCC)c1OCC,inactive
9,CCOC(=O)c1c(NC(=O)CNC2CCCc3ccccc32)sc(C(N)=O)c1C (stereo unspecified),inactive
10,Cc1ccc2cc(/C=N/Nc3ccc(C(=O)O)cc3)c(Cl)nc2c1,37.2% (active)
11,Cc1ccc2nc(-c3ccc(NC(=O)c4cccnc4)cc3)oc2c1,67.5% (active)
12,COc1ccc(S(=O)(=O)N2CCOCC2)c(C)c1C,inactive
13,O=C(c1cccs1)C1C(c2ccc(Br)cc2)NC(=S)NC1(O)C(F)(F)F (stereo unspecified),inactive
14,CC(C)(C)n1c(=O)[nH]c2c(c1=O)CCC2,inactive
15,O=C(Nc1ccc(Cl)cc1)Nc1ccc(Oc2cccnc2)nc1,80.3% (active)
16,C=CCNC(=O)c1csc(-c2ccccc2)n1,inactive
17,CCOC1CCCCC1NS(=O)(=O)c1ccc(Cl)cc1 (stereo unspecified),inactive
18,Cc1cc(Nc2cc(N3CCN(C)CC3)nc(Sc3ccc(NC(=O)C4CC4)cc3)n2)n[nH]1,84% (active)
19,COc1cc2c(cc1O)C(SC)=NC(C)(C)C2,85.2% (active)
20,CCN(C(=O)CSc1nnc2ccccn12)C1CCS(=O)(=O)C1 (stereo unspecified),inactive
21,O=C(NC1CCCCC1)C1c2ccccc2C(=O)N1Cc1ccco1 (stereo unspecified),inactive
22,CCc1nnc(NC(=O)CSc2nc3c(c(=O)n2-c2ccccc2OC)SCC3)s1,inactive
23,Cc1ccc2nc(-c3ccc(NC(=O)CN(C)S(=O)(=O)c4ccccc4)cc3)sc2c1,inactive
24,FC(F)Oc1ccc(NC(=S)NCc2ccco2)cc1Cl,inactive

row,Compound,remaining BAM8-22 calcium response % of control (hits give low values)
1,Cc1ccc(CS(=O)(=O)c2ncc(Cl)c(C(=O)Nc3nnc(C)s3)n2)cc1,81.2% (active)
2,O=C(Nc1ccccc1Cl)N1CCN(c2ccc3nncn3n2)CC1,inactive
3,CCCCCCCCCCOC(=O)Cn1c(COc2cccc(OC)c2)[n+](C)c2ccccc21,53.5% (active)
4,CCCCCCCCCCOC(=O)Cn1c(COc2ccc(C)cc2)[n+](C)c2ccccc21,inactive
5,C=CCSc1nc(Cc2ccc(Cl)cc2)nc2ccccc12,inactive
6,CCOC(=O)c1c(C)[nH]c(=S)c(C#N)c1-c1ccccc1,inactive
7,O=c1cc(CSc2ccccn2)nc(N2CCN(c3ccccc3)CC2)[nH]1,inactive
8,COCC(C)NC(=O)c1ccc(Cl)c(Cl)c1 (stereo unspecified),inactive
9,FC(F)(F)c1cc(-c2cccs2)nc(NCc2ccco2)n1,inactive
10,CCOC(=O)C1=C(O)/C(=C/c2cc(C)n(-c3ccccc3)c2C)N=C1C,inactive
11,Cc1nccn1CCC1CCCCN1C(=O)CCc1nnc(-c2ccsc2)o1 (stereo unspecified),inactive
12,CCOC(=O)c1cn(Cc2cccc(C)c2)nn1,inactive
13,CCc1cc(=O)oc2cc(C)cc(OCC(=O)N3CCC[C@@H]3C(=O)O)c12,inactive
14,CC1CCN(S(=O)(=O)c2nnc(NC(=O)COc3ccccc3F)s2)CC1,inactive
15,O=S(=O)(c1ccc2ccccc2c1)N1CCN(S(=O)(=O)N2CCOCC2)CC1,inactive
16,Cc1ccc(-c2nn(C(C)(C)C)c3ncnc(N)c23)cc1,inactive
17,O=C(Cc1ccccn1)c1ccc(O)cc1O,77.8% (active)
18,CCS(=O)(=O)c1ccc2c(c1)N(S(=O)(=O)c1ccccc1)CC(C(=O)O)O2 (stereo unspecified),inactive
19,CCOc1ccc(C(=O)NC2CCN(S(=O)(=O)CC)CC2)cc1,inactive
20,CC(=O)N(C)c1ccc(NC(=O)C(F)(F)F)cc1,inactive
21,Cc1ccc(C(=O)COC(=O)CCN2C(=O)C3C4CC(C(Br)C4Br)C3C2=O)cc1 (stereo unspecified),inactive
22,c1ccc(-c2[nH]ncc2-c2nc3ccccc3[nH]2)cc1,inactive
23,C=CCOc1cccc(C2C(C(=O)c3ccc(C)o3)=C(O)C(=O)N2c2nnc(C)s2)c1 (stereo unspecified),63.9% (active)
24,CCOc1ccc(NC(=O)CCNC(=O)c2ccc(Br)cc2)cc1,inactive

row,Compound,remaining BAM8-22 calcium response % of control (hits give low values)
1,COc1ccc(-n2c(SCC(=O)NCc3ccco3)nnc2-c2c[nH]c3ccccc23)cc1,inactive
2,Cc1cccc(NC(=O)COc2ccccc2C)n1,inactive
3,CCc1ccc2nc3sc(C(=O)Nc4nnc(CC)s4)c(N)c3cc2c1,inactive
4,Cc1nc(N2CCN(c3ccccn3)CC2)c2c(C)c(C(=O)Nc3ccc(F)c(Cl)c3)sc2n1,70.4% (active)
5,CCOC(=O)c1c(NC(=O)CSc2cn(CC)c3ccccc23)sc2c1CCC2,85% (active)
6,COc1ccc(S(=O)(=O)N2CCN(C(=O)NC3CCCCC3)CC2)cc1,inactive
7,Cc1ccc(C(C(=O)NC2CCCCC2)N(C(=O)c2csnn2)C2CC2)o1 (stereo unspecified),inactive
8,COc1ccc([N+](=O)[O-])cc1NC(=O)COC(=O)/C=C/c1ccco1,inactive
9,CN(c1cccc(NC(=O)Nc2ccc(Cl)cc2)c1)S(C)(=O)=O,44.9% (active)
10,CCC1CCCCN1CCNC(=O)c1[nH]c(C)c(C(C)=O)c1C (stereo unspecified),inactive
11,CN1C(CC(=O)Nc2ccc(Br)cc2)c2ccccc2CC1(C)C (stereo unspecified),inactive
12,Clc1ccc(-c2nc3ccccn3c2CN2CCSCC2)cc1,inactive
13,O=C(Nc1ccc(Br)cc1F)C1CC(=O)N(C2CCCCC2)C1 (stereo unspecified),inactive
14,CCC(C)c1ccccc1N1CC(C(=O)N2CCN(S(=O)(=O)c3ccc(F)cc3)CC2)CC1=O (stereo unspecified),84.2% (active)
15,COCc1nnc(NC(=O)c2ccc3c(c2)OCO3)s1,inactive
16,O=C(Cn1c(-c2cncs2)nc2ccccc21)NC1CCCC1,inactive
17,COc1ccc(C(=O)NC2CCCc3c2cnn3-c2cccc(C)c2C)c(OC)n1 (stereo unspecified),28.5% (active)
18,O=C(COc1ccc(Cl)cc1)NC(=S)Nc1ccccc1N1CCOCC1,inactive
19,Cc1cc(Br)ccc1NC(=O)c1cnc(N2CCN(c3ccccn3)CC2)c2ccccc12,72.4% (active)
20,O=C(c1ccc(O)cc1)c1ccc(C(=O)O)c(C(=O)O)c1,inactive
21,Cc1cccc(-n2c(Cc3cc(=O)[nH]c(=O)[nH]3)nnc2SC(C)C)c1,inactive
22,Cc1cc(=O)oc2cc(NC(=O)C3CC(=O)N(Cc4ccccc4)C3)ccc12 (stereo unspecified),inactive
23,COc1cc(C2/C(=C(\O)c3ccc4c(c3)CC(C)O4)C(=O)C(=O)N2Cc2ccco2)ccc1O (stereo unspecified),inactive
24,O=C(C1CCN(S(=O)(=O)c2cnc[nH]2)CC1)N1CCN(Cc2ccc3c(c2)OCO3)CC1,inactive

row,Compound,remaining BAM8-22 calcium response % of control (hits give low values)
1,C(=N\n1cnnc1)/c1cccnc1,inactive
2,COc1cc(CCC(=O)Nc2ccncc2Cl)cc(OC)c1OC,inactive
3,C=CCNC(=O)c1cc(-c2ccccc2O)on1,84.3% (active)
4,O=C(CN1CCN(c2ccc(Cl)cc2)CC1)N1CCCC1,inactive
5,O=C(CSc1ncccn1)NC(=O)NCc1ccccc1,inactive
6,COC(=O)c1c(NC(=O)c2c(Cl)cnn2C)sc(C)c1C,inactive
7,O=C1CCCN1CCCNC(=S)Nc1ccc(F)c(Cl)c1,67.5% (active)
8,CN(CC(=O)Nc1ccccc1Cl)C(=O)COc1cccc2c1OC(C)(C)C2,inactive
9,CC(=O)Nc1ccc(OC(=O)COc2ccc(Br)cc2)cc1,inactive
10,COC(=O)c1sccc1NS(=O)(=O)c1ccc(F)cc1F,80% (active)
11,O=C(COC(=O)C1CCN(S(=O)(=O)c2ccc3c(c2)OCCO3)CC1)Nc1ccccc1OC(F)F,inactive
12,Cc1ccc(Cc2cnc(N)s2)o1,inactive
13,COc1ccc(C(=O)Nc2c(N)nc(SCC(=O)N3CCC(C)CC3)[nH]c2=O)cc1OC,83.1% (active)
14,CCCCC(=O)Nc1ccc2c(c1)C(=O)NC2=O,inactive
15,CCOC(=O)C1=C(O)CSC1=Nc1cccc(Cl)c1,inactive
16,CCNC(=O)c1c(O)c2cccc3c2n(c1=O)CC3,inactive
17,CCSc1nsc(NC(=O)Nc2cccc(C(C)=O)c2)n1,inactive
18,CCc1cc2c(SCC(=O)Nc3ncc(Cl)c(C)c3Cl)ncnc2s1,inactive
19,N#CC1=C(N)Oc2c(sc3ccccc23)C1c1ccco1 (stereo unspecified),inactive
20,Cc1cc(C)n(CCNC(=O)CC2C(=O)NCCN2Cc2ccc(C)o2)n1 (stereo unspecified),inactive
21,O=C(CSc1nncn1-c1cccnc1)N1CCOCC1,inactive
22,O=C(CSc1c2c(nc3ccc(Cl)cc13)CCCC2)NCc1ccco1,inactive
23,CCCCOC(=O)CNc1nnc(SCC(=O)OCC)[nH]c1=O,70.5% (active)
24,Cc1nn(-c2ccccc2)c2c1C(c1ccc(F)cc1)C(C#N)=C(N)O2 (stereo unspecified),inactive

row,Compound,remaining BAM8-22 calcium response % of control (hits give low values)
1,COc1ccccc1Oc1nc(-c2cccnc2)nc2ccccc12,inactive
2,Cc1cccn2c(=O)c(/C=C3\SC(=S)N(CC(C)C)C3=O)c(NCCCOC(C)C)nc12,63.8% (active)
3,CCOC(=O)CNC(=O)CSc1nc2cccnc2n1CC,inactive
4,COc1cccc(CCNC(=O)COc2cccc3c2OC(C)(C)C3)c1,inactive
5,CCN(CC)CC(=O)Nc1nn(-c2ccccc2)nc1C(N)=O,inactive
6,CCOC(=O)Nc1ccc2c(c1)N(C(=O)CCN1CCN(CCO)CC1)c1ccccc1CC2,inactive
7,CCOC(=O)Cc1csc(SCc2cc(=O)oc3cc(O)ccc23)n1,85.3% (active)
8,CC(=O)N(C1=C(Cl)C(=O)c2ccccc2C1=O)c1ccc(C(=O)O)cc1,inactive
9,CCN(CC)c1ccc(C2C3CCCCC3(O)CCN2CC(=O)Nc2ccccc2)cc1 (stereo unspecified),inactive
10,CN(C)CCn1c(=S)[nH]c2ccc(Cl)cc2c1=O,inactive
11,O=C(O)CSC(NC(=O)c1cccnc1)(C(F)(F)F)C(F)(F)F,inactive
12,COCCNC(=O)Nc1ccc2nc(-c3ccco3)c(-c3ccco3)nc2c1,inactive
13,Cc1cc(C)cc(NC(=S)NCCc2c[nH]c3ccccc23)c1,inactive
14,S=C(NCc1ccc(Cl)cc1)NC12CC3CC(CC(C3)C1)C2,68.5% (active)
15,COCCCNC(=O)C1CCN(c2ccc(N3CCOCC3)nn2)CC1,inactive
16,CC(C)NC(=S)Nc1cccc2cnccc12,82.2% (active)
17,O=C(CN1CCN(c2ccccn2)CC1)NC1CCCCC1,inactive
18,O=C(Cc1nc2ccccc2[nH]c1=O)c1ccc(Cl)cc1,64.3% (active)
19,Cc1nn(-c2ccccc2)c(C)c1NC(=O)COc1ccc(Cl)cc1Cl,inactive
20,O=C1CCCc2c1nc(-c1cccc(Cl)c1)n2O,inactive
